An excerpt weighted towards active compounds, which were near 11% of everything screened.
AMA1-RON2 inh = AMA1-RON2 (P. falciparum) interaction inhibition. Potency, µM (titrated, usually from 58.2 µM), for inactives: at the top dose activity change, negative = inhibition, actives largely listed as inhibitors. 360,000 compounds, 0.2% hits. AlphaScreen AMA1-biotinylated RON2 peptide binding;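 also: 0% = vehicle wells and -100% = peptide control; nearly all actives have a fitted effect of over 45% in size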
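AMA1 (3D7) with his tag at 25 nM final met compounds first, then biotinylated RON2 peptide at 25 nM; detection used donor plus acceptor beads, 10 µg/mL apiece, read by AlphaScreen after 30 min at room temperature.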
NS1 inh = inhibitors of influenza NS1 protein function | AID 2326 | Potency, µM (series often up to 46.1 µM), without a hit: at the top dose activity, positive = more growth | 270,000 compounds, 0.4% hits; calls by dose curve; also: actives are rising curves; nearly all actives have a fitted effect of over 50% in size
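Compounds were scored for reversing the slow growth caused by influenza A NS1 in S. cerevisiae, measured by optical density at 600 nm. Assay medium contained 2% galactose at pH 6.0; NS1-free yeast of the same strain were the positive control.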
Sm TGR block = blocks Schistosoma mansoni thioredoxin glutathione reductase. Q962Y6. purified TGR, DTNB reduction, TNB absorbance 405 nm. Potency, µM (highest dose often 114 µM), inactives show top-dose activity change, negative = inhibition, most hits filed as inhibitors. 360,000 compounds, 3% hits. AID 485364; also: % is scaled to controls: 0 for no effect and ±100 for the full control effect; nearly all actives have a fitted effect of over 60% in size
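Kinetic colorimetric format: TGR-catalysed, NADPH-driven DTNB reduction monitored via TNB absorbance. Enzyme dispensed at 20 nM; compound exposure 15 min at room temperature before reaction start.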
Pf growth 96h = P. falciparum growth inhibition at 96 hours | Potency, µM (top dose mostly 28.7 µM), for inactives: top-dose activity change, negative = inhibition, usual class: inhibitors | AID 504834 | 320,000 compounds, 6.9% hits | P. falciparum luciferase reporter growth, 96 h; also: % is scaled to controls: 0 for no effect and ±100 for the full control effect
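P. falciparum expressing integrated firefly luciferase, in erythrocytes at 2% hematocrit, 0.05% parasitemia, incubated with compounds 96 h at 37 C, 5% CO2. Growth inhibition read as loss of luminescence; two-generation exposure targets delayed-death apicoplast inhibitors.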
Pf growth 48h = inhibits P. falciparum growth in the first generation, 48 h; 310,000 compounds, 5.9% hits; Potency, µM (series often up to 28.7 µM), inactives show at the highest dose activity change, negative = inhibition, usual class: inhibitors; P. falciparum luciferase growth in erythrocytes, 48 h; also: % is scaled to controls: 0 for no effect and ±100 for the full control effect
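In quantitative HTS format, infected erythrocytes bearing luciferase-reporter parasites were treated for a single generation at 37 C. Luminescence after adding detection reagent served as the growth measure.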
* hit, by the source's call; ? = inconclusive; . = not tested or not shown; ! = a repeat was not active; [ ] = another dose, or the depositor's remark. Unless noted, calls follow the shape of the dose curve; as a rule, active = well fitted curve in the direction sought with a large enough effect; inconclusive = small, poorly fitted or top-dose-only effect, or another doubt; inactive = no such curve, though single readings can be large; an effect the other way counts as inactive or inconclusive. Potency is read from the fitted curve at half-maximal effect.

SMILES	AMA1-RON2 inh	NS1 inh	Sm TGR block	Pf growth 96h	Pf growth 48h
CCOC(=O)C1=C(COC(=O)/C=C/c2ccc(C)o2)NC(=O)NC1C (stereo unspecified)	-5%	.	22µM*	?	?
CCOP(=O)(OCC)C(Nc1cccc(C(F)(F)F)c1)c1ccc(C)cc1 (stereo unspecified)	-2%	-18%	-4%	?	10µM*
Cc1cccc(N(CC(=O)NCCSCc2ccccc2)S(C)(=O)=O)c1C	2%	.	7%	-34%	-11%
CN1CCCC1(C)C(=O)NCc1ccc(F)cc1Cl (stereo unspecified)	-5%	.	.	.	.
Cc1ccc2[nH]c3c(c2c1)CN(C(=O)CN1CCN(C(=O)c2ccco2)CC1)CC3	.	-4%	-29%	?	-16%
Cc1nn(C)c(C(=O)NC(=S)Nc2ccccc2Br)c1Cl	75%	-1%	-6%	51%	12%
CCn1c(SCC(=O)c2ccccc2)nnc1-c1cccs1	-4%	-19%	1%	63%	116%
CN1[C@@H](CC(=O)c2ccccc2)CCC[C@H]1C[C@H](O)c1ccccc1	0%	-1%	5%	17µM*!	13µM*
CCc1cc(C(=O)OCC(=O)N2CCC(c3ccccc3)=N2)sc1C	-9%	5%	-20%	6%	16%
Cc1ccc(C)c(COC(=O)c2cccc(S(=O)(=O)N3CCCC3)c2)c1	-5%	.	-3%	-17%	?
Cc1ccc(NC(=O)CN2C(=O)COc3ccc(S(=O)(=O)Nc4ccccc4)cc32)c(C)c1	.	.	2%	.	.
CC1C/C(=N\NC(N)=S)c2cc(Cl)ccc2S1 (stereo unspecified)	44%	5%	-1%	1.9µM*	?
CCOC(=O)c1c(CNCCN(CC)CC)n(C)c2cc(Br)c(OC)cc12	-8%	-5%	3%	-5%	.
COc1cccc(NC(=O)CSc2ncc3c(n2)-c2ccc(Cl)cc2N(C)S3(=O)=O)c1	.	.	-6%	.	.
CCc1ccc(OCCCC(=O)Nc2nnc(C3CCCO3)s2)cc1 (stereo unspecified)	-7%	4%	-12%	12µM*	39%
CCCN1C(=O)C2(c3ccccc31)c1c(oc3ccc(C)cc3c1=O)C(=O)N2CCOC (stereo unspecified)	.	.	7%	.	.
COc1cccc(C2C3=C(N=C4SCC(=O)N42)c2ccccc2CC3)c1OC (stereo unspecified)	61%	4%	-7%	186%	12µM*
CSCCC(NC(=O)c1ccccc1Cl)C(=O)NNC(=O)c1ccncc1 (stereo unspecified)	42%	.	-1%	7%	8%
COc1ccc(N2C(=O)[C@@H]3[C@H](C2=O)[C@H](C(C)=O)N2c4ccccc4C=C[C@@H]32)cc1	-6%	18%	?	?	?
CCOc1ccc(C(C)=O)cc1COc1ccc(C)nc1[N+](=O)[O-]	-2%	9%	10µM*	-15%	-6%
S=C(NC1CCCCC1)N1CCN(c2ccccn2)CC1	-24%	2%	6%	12µM*	-14%
CS(=O)(=O)c1ccc(-c2csc(N3CCC(C(N)=O)CC3)n2)cc1	.	.	.	0%	5%
Cc1cccc(Cn2c(C)c(CNC3CCCCC3)c(C(=O)O)c2C)c1	.	.	0%	.	.
CCNC(=O)N1c2ccc(OCC)cc2C(C)=CC1(C)C	?	-81%	-6%	.	-22%
O=C(NC(=S)Nc1cccnc1)c1cccc(Br)c1	78%	-39%	16µM*	0%	11%
SMILES	AMA1-RON2 inh	NS1 inh	Sm TGR block	Pf growth 96h	Pf growth 48h
CCOC(=O)N1CCC(NC(=O)Cn2nc(-c3ccccc3)ccc2=O)CC1	-2%	-3%	4%	9.3µM*	-6%
Cc1ccc(-c2nn(-c3ccccc3)cc2C=C2SC(=S)N(CCS(=O)(=O)O)C2=O)cc1	32µM*	.	.	.	.
COc1ccccc1NC(=O)CSc1oc(-c2ccccc2)nc1S(=O)(=O)c1ccccc1	.	.	-6%	.	.
CO[C@H]1CN(C)C(=O)c2ccc(NC(=O)C3CCC3)cc2OC[C@H](C)N(CC2CCCCC2)C[C@@H]1C	-7%	.	.	.	.
CC(C)(C)OC(=O)[C@H](Cc1ccccc1)NC(=O)c1nc[nH]c1C(=O)N1CCN(C(=O)OC(C)(C)C)CC1	72%	-10%	6%	9.3µM*	?
CCOc1ccc(CCNC(=O)COC(=O)/C=C/c2ccc(OC)c(OC)c2)cc1OCC	-17%	-1%	-9%	?	?
COc1cc(C(CCN2CCCC2)c2c(OC)cc(OC)c3c(C)cc(=O)oc23)cc(OC)c1OC (stereo unspecified)	-4%	3%	2%	9.3µM*	7.4µM*
CC1CCN(S(=O)(=O)c2ccc3c(c2)oc(=O)n3CC(=O)O)CC1	.	.	2%	.	.
COc1cccc2c1C(=O)c1c(O)c3c(c(O)c1C2=O)C[C@@](O)(C(=O)CO)C[C@H]3O[C@H]1C[C@@H](N)[C@H](O)[C@@H](C)O1.[W]	.	-4%	.	.	.
Cc1ccc(/C=C/C(=O)OCC(=O)NCc2ccccc2)o1	5%	.	?	28%	?
CCCN(CCC)C(=O)C1CCN(c2ccc(S(=O)(=O)N3CCOCC3)cc2[N+](=O)[O-])CC1	-9%	-2%	8%	5.2µM*	?
Cc1cc(C)cc(NC(=O)Cn2c(=O)oc3cc(S(=O)(=O)N4CCC(C)CC4)ccc32)c1	14%	5%	-27%	12µM*	.
CCOC(=O)Cn1nc(-c2ccc(Cl)cc2)ccc1=O	-3%	-11%	-5%	9.3µM*	12%
CC(C)CN1C(=O)c2ccc(C(=O)Nc3ccc(OCC(=O)O)cc3)cc2C1=O	-20%	-3%	16%	56%	7%
O=C(OCC(=O)c1cccc2ccccc12)c1ccc(CO)cc1	0%	-55%	16%	148%	140%
O=C(NCc1ccccn1)c1ccc(Cn2cc(Br)cn2)o1	19%	9%	?	9%	-13%
CC(C)[C@H](NC(=O)N1CCn2c1nc1ccccc12)C(=O)N[C@@H](C(=O)O)c1ccccc1	130%	6%	-2%	3%	52%
O=C(COC(=O)c1ccccc1C(=O)N1CCN(c2ccccc2)CC1)Nc1ccccc1	-6%	-2%	7%	-9%	4.1µM*
N#CCCN1CCN(C(=S)c2ccc(-c3cc(Cl)ccc3Cl)o2)CC1	?	-30%	4%	5.2µM*	?

Bioassay records (PubChem BioAssay)
